Data as given in the supplement of paper PMC11001985.

compound: C#CCNC(=O)CCSSCCC(=O)NCCc1ccc(C=O)c(C=O)c1; assay: lysine labeling ratio R10:1 (500 µM / 50 µM probe), SILAC-ABPP in living cells; higher = lower intrinsic lysine reactivity toward the probe, active = 2 or less; details: HeLa; probe concentrations 500 vs 50 µM
How it was run: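 For each lysine, R is the median over forward and reverse replicates of the filtered median MS1 peptide ratio of high probe to low probe. The probe, an alkyne-tagged, disulfide-linked lysine probe, was given at 500 µM or 50 µM to living SILAC light and heavy HeLa cells in PBS at room temperature, with label swaps. Values are capped at 20.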

Sequence of UniProt P35052 (P35052 whole entry): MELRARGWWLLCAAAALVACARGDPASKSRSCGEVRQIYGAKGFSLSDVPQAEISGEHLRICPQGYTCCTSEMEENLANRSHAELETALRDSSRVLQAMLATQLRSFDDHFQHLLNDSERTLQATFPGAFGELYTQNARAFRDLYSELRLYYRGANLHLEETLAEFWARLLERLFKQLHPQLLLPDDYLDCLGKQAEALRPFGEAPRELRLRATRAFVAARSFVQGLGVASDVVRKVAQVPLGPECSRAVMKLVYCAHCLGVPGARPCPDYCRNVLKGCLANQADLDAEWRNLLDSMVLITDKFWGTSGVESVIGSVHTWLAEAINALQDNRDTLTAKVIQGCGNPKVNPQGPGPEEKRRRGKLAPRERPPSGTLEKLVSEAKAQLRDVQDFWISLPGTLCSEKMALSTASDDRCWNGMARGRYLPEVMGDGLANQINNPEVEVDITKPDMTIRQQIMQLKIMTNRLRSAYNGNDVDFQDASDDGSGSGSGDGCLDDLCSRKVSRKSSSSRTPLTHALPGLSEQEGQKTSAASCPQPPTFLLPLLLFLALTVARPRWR
Sequence of UniProt O15230 (O15230 whole entry): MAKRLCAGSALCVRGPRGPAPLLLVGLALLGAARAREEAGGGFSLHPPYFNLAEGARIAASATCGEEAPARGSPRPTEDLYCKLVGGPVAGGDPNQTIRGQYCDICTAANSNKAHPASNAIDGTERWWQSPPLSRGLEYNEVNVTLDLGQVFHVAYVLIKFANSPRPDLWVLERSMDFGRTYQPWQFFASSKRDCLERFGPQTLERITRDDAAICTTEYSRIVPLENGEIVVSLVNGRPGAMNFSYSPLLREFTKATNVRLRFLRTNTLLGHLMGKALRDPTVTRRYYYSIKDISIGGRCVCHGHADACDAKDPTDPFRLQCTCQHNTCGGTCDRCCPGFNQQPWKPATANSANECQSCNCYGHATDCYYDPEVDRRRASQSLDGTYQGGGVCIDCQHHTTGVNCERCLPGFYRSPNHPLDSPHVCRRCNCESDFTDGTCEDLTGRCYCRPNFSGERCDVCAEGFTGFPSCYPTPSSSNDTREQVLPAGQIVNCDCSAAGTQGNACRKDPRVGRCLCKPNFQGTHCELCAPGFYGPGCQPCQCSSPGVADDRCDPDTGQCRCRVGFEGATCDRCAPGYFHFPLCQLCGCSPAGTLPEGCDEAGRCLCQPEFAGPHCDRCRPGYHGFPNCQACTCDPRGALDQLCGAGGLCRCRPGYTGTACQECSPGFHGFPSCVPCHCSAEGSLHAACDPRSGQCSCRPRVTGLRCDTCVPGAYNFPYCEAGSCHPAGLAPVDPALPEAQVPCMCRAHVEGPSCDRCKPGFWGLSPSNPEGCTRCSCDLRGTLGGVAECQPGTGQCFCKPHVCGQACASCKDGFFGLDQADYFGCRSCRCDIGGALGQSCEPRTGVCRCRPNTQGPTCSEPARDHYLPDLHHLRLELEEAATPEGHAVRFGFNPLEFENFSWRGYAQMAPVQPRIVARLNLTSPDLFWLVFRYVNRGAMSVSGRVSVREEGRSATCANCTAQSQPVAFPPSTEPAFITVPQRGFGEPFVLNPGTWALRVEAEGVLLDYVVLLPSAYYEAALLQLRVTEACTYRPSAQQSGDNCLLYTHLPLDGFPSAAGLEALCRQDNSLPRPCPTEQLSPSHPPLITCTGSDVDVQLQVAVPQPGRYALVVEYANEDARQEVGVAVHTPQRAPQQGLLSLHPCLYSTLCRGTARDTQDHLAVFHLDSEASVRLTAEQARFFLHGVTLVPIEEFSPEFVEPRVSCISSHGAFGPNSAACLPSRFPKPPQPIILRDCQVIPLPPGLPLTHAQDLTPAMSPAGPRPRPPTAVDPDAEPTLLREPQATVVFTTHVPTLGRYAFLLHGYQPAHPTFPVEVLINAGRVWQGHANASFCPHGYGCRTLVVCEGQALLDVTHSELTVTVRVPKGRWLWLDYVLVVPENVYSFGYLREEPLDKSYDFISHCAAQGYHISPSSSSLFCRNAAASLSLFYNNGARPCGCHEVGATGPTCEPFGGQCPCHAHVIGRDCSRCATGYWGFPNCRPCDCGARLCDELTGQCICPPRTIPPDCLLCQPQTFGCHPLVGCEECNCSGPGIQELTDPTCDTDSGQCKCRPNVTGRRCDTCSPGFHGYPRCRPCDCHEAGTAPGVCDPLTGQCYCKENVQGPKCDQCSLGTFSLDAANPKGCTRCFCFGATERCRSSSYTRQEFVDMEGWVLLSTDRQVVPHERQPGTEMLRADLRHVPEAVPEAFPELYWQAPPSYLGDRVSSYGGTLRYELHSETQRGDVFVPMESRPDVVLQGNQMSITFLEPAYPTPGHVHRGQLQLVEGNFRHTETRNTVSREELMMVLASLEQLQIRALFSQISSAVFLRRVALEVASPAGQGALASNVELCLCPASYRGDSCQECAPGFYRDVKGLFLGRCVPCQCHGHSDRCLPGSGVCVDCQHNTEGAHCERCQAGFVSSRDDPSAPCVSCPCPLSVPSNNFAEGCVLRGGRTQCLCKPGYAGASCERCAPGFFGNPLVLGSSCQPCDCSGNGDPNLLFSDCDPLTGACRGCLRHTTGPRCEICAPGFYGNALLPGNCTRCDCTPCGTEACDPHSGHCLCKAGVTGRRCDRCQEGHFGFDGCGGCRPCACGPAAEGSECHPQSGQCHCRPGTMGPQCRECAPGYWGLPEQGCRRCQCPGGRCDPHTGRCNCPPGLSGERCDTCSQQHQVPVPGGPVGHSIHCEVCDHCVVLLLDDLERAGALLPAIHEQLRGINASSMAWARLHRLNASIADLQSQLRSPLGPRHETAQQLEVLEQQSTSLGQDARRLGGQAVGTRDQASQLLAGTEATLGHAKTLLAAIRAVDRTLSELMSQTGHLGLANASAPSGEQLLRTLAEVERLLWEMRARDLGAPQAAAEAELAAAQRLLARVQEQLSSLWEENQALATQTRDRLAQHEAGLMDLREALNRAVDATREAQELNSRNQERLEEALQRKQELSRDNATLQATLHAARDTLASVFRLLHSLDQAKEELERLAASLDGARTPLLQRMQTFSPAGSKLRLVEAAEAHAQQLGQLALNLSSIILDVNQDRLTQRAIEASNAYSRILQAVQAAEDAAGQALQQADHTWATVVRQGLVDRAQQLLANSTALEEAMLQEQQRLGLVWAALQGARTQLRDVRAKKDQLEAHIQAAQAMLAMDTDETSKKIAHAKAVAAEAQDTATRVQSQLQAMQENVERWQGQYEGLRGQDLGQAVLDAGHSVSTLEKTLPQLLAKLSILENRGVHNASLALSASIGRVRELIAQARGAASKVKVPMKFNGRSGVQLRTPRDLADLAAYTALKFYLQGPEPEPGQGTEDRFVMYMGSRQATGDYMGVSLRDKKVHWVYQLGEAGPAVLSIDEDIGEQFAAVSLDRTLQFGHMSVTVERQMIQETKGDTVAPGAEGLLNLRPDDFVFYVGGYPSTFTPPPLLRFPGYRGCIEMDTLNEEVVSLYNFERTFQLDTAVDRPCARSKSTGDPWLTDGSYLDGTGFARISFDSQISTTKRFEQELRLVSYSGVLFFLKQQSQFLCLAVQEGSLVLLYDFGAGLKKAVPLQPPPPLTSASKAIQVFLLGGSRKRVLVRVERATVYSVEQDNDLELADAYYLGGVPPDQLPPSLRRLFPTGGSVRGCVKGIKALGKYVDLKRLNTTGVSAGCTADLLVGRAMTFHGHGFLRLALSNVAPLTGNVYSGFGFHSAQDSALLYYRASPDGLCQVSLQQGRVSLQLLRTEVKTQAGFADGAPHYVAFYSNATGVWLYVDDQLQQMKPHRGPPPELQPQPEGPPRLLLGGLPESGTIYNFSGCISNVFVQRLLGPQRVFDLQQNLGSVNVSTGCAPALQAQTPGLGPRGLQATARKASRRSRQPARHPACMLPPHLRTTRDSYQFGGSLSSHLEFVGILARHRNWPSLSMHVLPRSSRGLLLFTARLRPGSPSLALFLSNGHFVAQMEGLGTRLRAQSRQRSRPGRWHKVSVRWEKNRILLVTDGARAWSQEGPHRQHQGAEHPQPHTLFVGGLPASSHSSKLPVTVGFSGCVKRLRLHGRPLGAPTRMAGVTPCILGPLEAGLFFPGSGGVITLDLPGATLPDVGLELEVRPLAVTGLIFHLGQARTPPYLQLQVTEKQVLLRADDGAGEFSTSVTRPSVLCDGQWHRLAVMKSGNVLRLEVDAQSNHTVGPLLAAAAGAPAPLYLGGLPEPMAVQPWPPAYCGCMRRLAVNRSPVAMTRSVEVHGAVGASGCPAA
Sequence of UniProt O15258 (O15258 whole entry): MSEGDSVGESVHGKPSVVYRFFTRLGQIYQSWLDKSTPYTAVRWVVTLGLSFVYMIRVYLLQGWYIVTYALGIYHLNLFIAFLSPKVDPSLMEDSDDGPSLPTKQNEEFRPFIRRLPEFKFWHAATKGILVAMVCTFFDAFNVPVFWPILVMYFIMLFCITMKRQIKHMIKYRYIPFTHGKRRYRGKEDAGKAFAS
Sequence of UniProt O00560 (O00560 whole entry): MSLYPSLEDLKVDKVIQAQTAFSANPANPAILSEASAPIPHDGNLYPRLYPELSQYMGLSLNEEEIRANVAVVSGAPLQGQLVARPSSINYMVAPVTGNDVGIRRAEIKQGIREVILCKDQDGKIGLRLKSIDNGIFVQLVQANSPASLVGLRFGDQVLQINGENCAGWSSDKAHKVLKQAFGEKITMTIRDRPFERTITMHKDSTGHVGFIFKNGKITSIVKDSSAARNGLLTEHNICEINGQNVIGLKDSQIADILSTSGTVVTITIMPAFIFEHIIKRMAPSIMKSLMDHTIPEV
Sequence of UniProt P27105 (P27105 whole entry): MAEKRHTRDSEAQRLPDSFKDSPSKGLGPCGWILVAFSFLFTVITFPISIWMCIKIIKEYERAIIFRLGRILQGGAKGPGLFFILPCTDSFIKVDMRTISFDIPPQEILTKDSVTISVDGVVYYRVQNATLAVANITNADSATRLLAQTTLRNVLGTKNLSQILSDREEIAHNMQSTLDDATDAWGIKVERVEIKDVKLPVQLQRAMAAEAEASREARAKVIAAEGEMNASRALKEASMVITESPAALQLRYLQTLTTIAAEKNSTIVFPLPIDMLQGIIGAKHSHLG

Target | lysine labeling ratio R10:1
ROBO1 (lysine site: K137) (UniProt Q9Y6N7) | 5.8 (inactive)
SDCBP (lysine site: K124) (UniProt O00560) | 1.6 (active)
SPTBN1 (lysine site: K1421) (UniProt Q01082) | 3.37 (inactive)
STOM (lysine site: K198) (UniProt P27105) | 5.83 (inactive)
MYH9 (lysine site: K1648) (UniProt P35579) | 1.22 (active)
GPC1 (lysine site: K42) (UniProt P35052) | 2.38 (inactive)
ITGB1 (lysine site: K100) (UniProt P05556) | 10.5 (inactive)
XRCC6 (lysine site: K338) (UniProt P12956) | 1.69 (active)
LAMA5 (lysine site: K1854) (UniProt O15230) | 3.02 (inactive)
EGFR (lysine site: K294) (UniProt P00533) | 3.59 (inactive)
RPL35A (lysine site: K95) (UniProt P18077) | 3.1 (inactive)
IGF2R (lysine site: K1576) (UniProt P11717) | 0.605 (active)
PDIA6 (lysine site: K150) (UniProt Q15084) | 4.08 (inactive)
RER1 (lysine site: K181) (UniProt O15258) | 7.46 (inactive)
TKT (lysine site: K283) (UniProt P29401) | 7.35 (inactive)
GPC1 (lysine site: K277) (UniProt P35052) | 2.26 (inactive)
FLNB (lysine site: K1955) (UniProt O75369) | 1.23 (active)
